MEKK2mut PB1 HTS – MEK5 binding signal on mutant MEKK2 PB1, primary screen, biochemical, multiplex bead flow cytometry, Alexa488-MEK5. Alexa488-MEK5 binding to MEKK2 mutant. 0.35% of 290,000 active. AID 1530, 2009. percent response, % at 10 µM; in the data active = percent response above about 24%, passing the limit was not always enough
MEKK3 PB1 HTS – modulators of MEKK3-MEK5 PB1 binding, primary screen, biochemical, wildtype MEKK3, multiplex bead flow cytometry, Alexa488-MEK5; Mitogen-activated protein kinase kinase kinase 3 (Homo sapiens), Q99759; bead-based flow cytometry, Alexa488-MEK5 binding to MEKK3; actives lie on both sides; 0 = blocked by unlabeled MEK5, 100 = vehicle; binding response (% of control), % at 10 µM; 1.4% of 290,000 active;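 active = binding response more than 3 SD above or below the average of its plate-row segment, actives on both sides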;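 note: Alexa488 bead fluorescence after subtracting the streptavidin-only scavenger bead signal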
CendR NRP1 mod – modulators of CendR peptide binding to NRP-1, primary screen, biochemical, fluorescence polarization, uHTS; Neuropilin-1 (Homo sapiens), O14786; FAM-RPARPAR peptide binding to NRP-1; inhibition, % at 25 µM; AID 602438, 2012; 0.85% of 360,000 active;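 active = inhibition or corrected inhibition above about 18%, plus a signal ratio from 0.5 to 1.5, limit read from the data, passing the limit was not always enough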
MEKK2 WT-MEK5 – modulators of MEK5 binding to wildtype MEKK2, primary screen, biochemical, multiplex bead flow cytometry, Alexa488-MEK5 | Mitogen-activated protein kinase kinase kinase 2 (Homo sapiens), Q9Y2U5 | Alexa488-MEK5 binding to MEKK2 WT; actives lie on both sides | binding response (% of control), % at 10 µM | 1.1% of 290,000 active | AID 1531, 2009; in the data active = binding response below about 67% or above about 130%
SKN-1 block – suppressors of acrylamide-induced Pgst-4::GFP reporter in worms, primary screen, SKN-1 inhibitor project, whole organism, uHTS, GFP/RFP fluorescence ratio, strain VP596. C. elegans VP596 Pgst-4::GFP/RFP ratio, 24 h. inhibition, % at 21.8 µM. 0.49% of 360,000 active;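 active = interference check ratio from 0.5 to 1.5 plus GFP to RFP signal ratio inhibition reaching or exceeding a fixed threshold, cut at about 30% in these data, passing the limit was not always enough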
MEKK2wt confirm – modulators of MEK5 binding to wildtype MEKK2, confirmation, biochemical, single concentration, multiplex bead flow cytometry; shares compounds with MEKK3 PB1 HTS; Alexa488-MEK5 binding to MEKK2 WT; actives lie on both sides; binding response (% of control), % at 10 µM; 2.4% of 5,900 active; in the data active = binding response below about 16% or above about 210%; inactive = in between
MEKK2mut-MEK5 – mutant MEKK2 PB1-MEK5 binding signal retest – biochemical, single concentration, multiplex bead flow cytometry, confirmation; percent response, % at 10 µM; shares compounds with MEKK3 PB1 HTS; 2% of 5,900 active; Alexa488-MEK5 binding to MEKK2 mutant; AID 1893, 2009; in the data active = percent response mostly above about 71%, no sharp cut-off; inactive = mostly below about 38%;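 note: higher means compound restores mutant binding toward wildtype level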
MEKK3-MEK5 inh – MEKK3 wild-type PB1 binding to MEK5, inhibitors, confirmation, biochemical, bead multiplex flow cytometry, single concentration, wildtype | shares compounds with MEKK3 PB1 HTS | 1.8% of 5,900 active | binding response (% of control), % at 10 µM | Alexa488-MEK5 binding to MEKK3; hits give low values | AID 1894, 2009;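 active = binding response below 72% of control, or above a set upper limit, though filed actives all read lower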;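 note: 100% = DMSO only wells and 0% = binding blocked by excess unlabeled MEK5; lower values mean stronger disruption of MEK5 binding to MEKK3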
Numbers without * were called inactive; x = not tested or not shown; [ ] = another dose, or the depositor's remark. Rows were chosen to be rich in hits. Some 3.2% of all compounds tested hit in one or more screens of this group.

SMILES	MEKK2mut PB1 HTS	MEKK3 PB1 HTS	CendR NRP1 mod	MEKK2 WT-MEK5	SKN-1 block	MEKK2wt confirm	MEKK2mut-MEK5	MEKK3-MEK5 inh
CC(=O)Nc1ccc(S(=O)(=O)Nc2cccc(NC(=O)c3ccco3)c2)cc1	-25.0	45.0*[inhibitor]	-1.5	62.0	5.4	100.0	6.0	101.0
NC(=O)c1cc(S(=O)(=O)N2CCN(c3ccc([N+](=O)[O-])cc3)CC2)cs1	3.0	100.0	-6.4	111.0	-5.2	x	x	x
CCCC(C)(C)C(=O)N1CCC1(C)C(=O)Nc1cccc2ccccc12 (stereo not drawn)	x	x	-4.0	x	7.6	x	x	x
CS(=O)(=O)N1N=C(c2cccs2)CC1c1ccccc1F (stereo not drawn)	3.0	99.0	2.5	-4.0*[inhibitor]	10.3	102.0	6.0	105.0
O=C(NCc1ccccc1)C(c1ccco1)N(C(=O)c1ccccn1)c1ccccc1 (stereo not drawn)	0.0	101.0	-1.5	104.0	10.8	x	x	x
OCCNCc1ccc(OCc2ccc(Cl)cc2Cl)cc1	27.0	101.0	6.9	138.0*	-0.4	124.0	6.0	98.0
Brc1ccc(-c2nc3ncccn3c2NC2CCCCC2)o1	8.0	129.0*	-1.0	123.0	19.5	101.0	4.0	102.0
CC(C)(C)OC(=O)N1CCC(c2cc(=O)n3[nH]cc(C(=O)Nc4ccc(F)c(Cl)c4)c3n2)CC1	19.0	129.0*	-13.4	97.0	-1.0	97.0	-1.0	101.0
CCOC(=O)Nc1cc2c(cc1[N+](=O)[O-])-c1ccccc1C2=O	x	x	-13.1	x	18.7	x	x	x
Clc1ccccc1-c1csc(Nc2cccnc2)n1	-40.0	47.0*[inhibitor]	-0.3	59.0	15.8	103.0	5.0	103.0
O=C(NCc1ccccn1)C1CCN(C2CCN(Cc3cccc(F)c3)CC2)CC1	x	x	23.3*	x	8.2	x	x	x
O=c1c2sccc2nc(SCc2ccc([N+](=O)[O-])cc2)n1Cc1ccccn1	1.0	63.0*[inhibitor]	-5.9	96.0	11.7	100.0	-1.0	104.0
CCCOc1ccc(-c2nn(-c3ccccc3)cc2/C=C2\SC(N)=NC2=O)cc1C	-2.0	129.0*	-23.5	96.0	4.9	94.0	-1.0	104.0
Cc1cccc(OC(C)C(=O)Nc2ccc3c(c2)OCCO3)c1 (stereo not drawn)	x	x	-7.8	x	-17.6	x	x	x
CN(C)Cc1cc(C(C)(C)c2ccccc2)ccc1O	x	x	6.0	x	3.4	x	x	x
CCOC(=O)N1CCN(S(=O)(=O)c2ccc(C(=O)N(CCN(C)C)c3nc4c(C)cccc4s3)cc2)CC1	11.0	99.0	13.5	114.0	4.7	x	x	x
Oc1ccc(Cl)cc1/C=C/c1ccc2cccc(O)c2n1	0.0	128.0*	-1.1	119.0	-3.8	94.0	-8.0	103.0
Cc1oc(-c2ccccc2)cc1C(=O)Nc1cccc(C(=O)O)c1	4.0	100.0	-5.8	103.0	4.9	x	x	x
CCc1cc2c(=O)oc(-c3ccc(Br)cc3)nc2s1	-7.0	94.0	-0.2	94.0	-7.0	x	x	x
Cc1ccc(OC(=O)c2cccnc2)cc1	-14.0	57.0*[inhibitor]	-3.1	56.0*[inhibitor]	-5.5	102.0	-1.0	106.0
CC1CC(C)CN(C(=O)COC(=O)c2nn(C)c(=O)c3ccccc23)C1 (stereo not drawn)	x	x	4.6	x	-2.1	x	x	x
Cc1ccc(CNC(=O)CSc2nc3ccsc3c(=O)n2Cc2ccccn2)cc1	-6.0	103.0	-0.5	100.0	5.6	x	x	x
COc1ccc(S(=O)(=O)N(C)CC(=O)Nc2ccccc2SC)cc1Cl	-8.0	82.0*[inhibitor]	1.9	89.0	2.7	102.0	3.0	107.0
CCC(=O)N(CCc1ccccc1)Cc1cc2cc(OC)ccc2[nH]c1=O	30.0	135.0*	2.3	120.0	-3.6	95.0	1.0	103.0
O=C(/C(=C(\[O-])c1ccccc1)[n+]1ccc2ccccc2c1)c1ccccc1	4.0	128.0*	-45.4	102.0	4.1	102.0	1.0	104.0
SMILES	MEKK2mut PB1 HTS	MEKK3 PB1 HTS	CendR NRP1 mod	MEKK2 WT-MEK5	SKN-1 block	MEKK2wt confirm	MEKK2mut-MEK5	MEKK3-MEK5 inh
COCCCNc1nccn2ccnc12	x	x	17.7	x	-1.1	x	x	x
Cc1ccc(C(=O)N[C@@H](C)CN2C3=NC[C@H](C(C)C)N3C[C@H]2Cc2ccc(O)cc2)cc1Br	21.0	105.0	1.3	128.0	-11.7	x	x	x
CC/C=C/C(=O)N1CC2(CC(c3cccc(NC(=O)c4ccccc4)c3)=NO2)C[C@@H]1C(N)=O (stereo partly drawn)	2.0	107.0	23.4*	104.0	-2.4	x	x	x
O=C(O)c1ccc2nc(CO)[nH]c2c1	-16.0	2.0*[inhibitor]	6.6	2.0*[inhibitor]	-0.4	107.0	0.0	102.0
c1ccc(C[C@H]2CN=C(Nc3ccccc3)N2CCC2CCCC2)cc1	x	x	12.0	x	4.0	x	x	x
CCOc1ccc(C(=O)SC2=NCCS2)cc1	-1.0	99.0	-1.2	102.0	0.2	x	x	x
O=C(COC(=O)CNC(=O)C1CCCCC1)NCc1ccc(Cl)cc1	x	x	-6.3	x	-1.9	x	x	x
O=C(c1cc(COc2c(F)cccc2F)on1)N1CCC(c2ccccc2Cl)C1 (stereo not drawn)	-35.0	49.0*[inhibitor]	3.0	51.0	4.9	96.0	-5.0	100.0
COc1ccc2[nH]c3c(=O)n(N)c(C)nc3c2c1	1.0	136.0*	2.7	107.0	6.5	104.0	2.0	105.0
Clc1ccccc1OCc1nn[nH]n1	27.0	131.0*	29.6*	118.0	-3.0	107.0	2.0	103.0
CCCCCOP(=O)(c1ccccc1)c1ccccc1	13.0	104.0	3.2	108.0	15.2	x	x	x
O=[N+]([O-])c1ccc(N=Nc2ncc[nH]2)cc1	8.0	108.0	-9.0	107.0	8.7	x	x	x
C#CCOCCOCCOCCNc1nc(N2CCN(C(=O)[C@H](CCCCN)n3cc([C@@H](N)C(C)CC)nn3)CC2)nc(N2CCN(C(=O)[C@H](CCCCN)n3cc([C@@H](N)CC(C)C)nn3)CC2)n1 (stereo partly drawn)	60.0*	111.0	22.2*	180.0*	-4.1	173.0	47.0	109.0

Screening data as filed in PubChem BioAssay.
